# Results reported in ChEMBL document CHEMBL4296182, “CO-ADD screening of NIH NCI Diversity Set V”.
# For part of these data: Results with a measured potency or affinity are listed apart.
# Key:
# [1] = test system: Staphylococcus aureus; assay: Antibacterial activity against Staphylococcus aureus MRSA ATCC 43300 (CO-ADD:GP_020); MIC in CAMBH media using NBS plates, by Resazurin F(560/590); assay type: functional; settings: Concentration 20 uM, ASSAY_TEST Inhibition of Bacterial Growth, detection method Resazurin, Fluorescence (ex560/em590), MEDIA CAMHB, plate type 384well, CORNING #3640, time 18 hr
# [2] = test system: Acinetobacter baumannii; assay: Antibacterial activity against Acinetobacter baumannii ATCC 19606 (CO-ADD:GN_034); MIC in CAMBH media using NBS plates, by Resazurin F(560/590); assay type: functional; settings: Concentration 20 uM, ASSAY_TEST Inhibition of Bacterial Growth, detection method Resazurin, Fluorescence (ex560/em590), MEDIA CAMHB, plate type 384well, CORNING #3640, time 18 hr
# [3] = test system: Escherichia coli; assay: Antibacterial activity against Escherichia coli ATCC 25922 (CO-ADD:GN_001); MIC in CAMBH media using NBS plates, by Resazurin F(560/590); assay type: functional; settings: Concentration 20 uM, ASSAY_TEST Inhibition of Bacterial Growth, detection method Resazurin, Fluorescence (ex560/em590), MEDIA CAMHB, plate type 384well, CORNING #3640, time 18 hr
# [4] = test system: Klebsiella pneumoniae; settings: Concentration 20 uM; ASSAY_TEST Inhibition of Bacterial Growth; detection method Absorption (OD600); MEDIA CAMHB; plate type 384well; NBS; CORNING #3640; time 18 hr
# [5] = test system: Candida albicans; settings: 20 µM
# [6] = test system: Cryptococcus neoformans; settings: Concentration 20 uM; ASSAY_TEST Inhibition of Fungal Growth; detection method Resazurin; Absorption (OD600-OD570); plate type 384well; NBS; CORNING #3640
Structure (SMILES),Inhibition [1],Inhibition [2],Inhibition [3],Inhibition [4],Inhibition [5],Inhibition [6]
Cc1nc(O)c2c3c(sc2n1)CCCC3,1.78%,-6.79%,6.4%,-0.52%,-0.04%,-11.89%
Cc1ccccc1OCC(O)CN1CCN(c2ccc(Cl)cc2)CC1 (stereo not given),16.79%,7.24%,2.66%,7.5%,0.11%,-12.08%
CN(C)Cc1cc(C(F)(F)F)ccc1C(O)(c1ccccc1)c1ccccc1,9.65%,13.38%,9.52%,10.99%,-1.43%,-9.44%
O=[N+]([O-])c1ccc2[nH]c3nc4ccccc4nc3c2c1,17.59%,16.49%,-1.33%,-1.62%,5.48%,44.37%
CN1CCC(=C(c2ccc(Cl)cc2)c2ccccn2)CC1.O=C(O)/C=C\C(=O)O [CYCLIRAMINE MALEATE],6.43%,-10.18%,9.66%,13.03%,1.65%,-5.61%
N#C/C(=C\c1ccc(C#N)cc1)C(=O)c1ccccc1,-10.06%,-6.48%,6.05%,15.1%,8.77%,-10.85%
Cc1ccc(/N=N/c2ccc(N)cc2C)c(S(N)(=O)=O)c1,-7.58%,-6.13%,2.58%,0.06%,2.21%,-0.55%
CN(C)c1ncnc2c1ncn2-c1ccccc1,-6.98%,-8.04%,0.85%,6.41%,1.36%,-5.49%
Nc1ccccc1-c1nc2cnccc2[nH]1,12.51%,-12.24%,9.24%,2.75%,-2.69%,-6.41%
CCCCN1CCN=C1S,9.78%,-11.78%,10.98%,14.43%,-2.77%,-2.57%
Nc1ccc(C(=O)Nc2ccc(Nc3ccncc3)cc2)cc1,-3.72%,6.97%,-13.54%,10.04%,2.67%,-0.31%
O=c1cc2oc3cc(O)c(O)cc3c(-c3ccccc3O)c-2cc1O,-11.77%,-19.46%,15.45%,16.39%,44.4%,-6.63%
COc1ccc(/C=C2/CCOC2=O)cc1,-2.28%,-9.37%,12.04%,6.07%,3.59%,-15.8%
Cn1c(=O)c2c(nc(OCCc3ccccc3)n2C)n(C)c1=O,6.63%,-9.02%,8.83%,12.12%,3.96%,-6.56%
O=C(c1ccccc1)c1ccccc1C(=O)c1ccccc1,16.85%,12.71%,4.94%,16.03%,2.49%,-5.73%
CC1(C)N=C(N)N=C(N)N1c1ccc(OCCCOc2ccccc2)c(Cl)c1.CCS(=O)(=O)O,10.6%,-13.57%,15.29%,12.4%,-0.44%,-3.49%
Oc1ncc(I)cc1I,37.5%,6.08%,2.67%,22.74%,4.4%,23.72%
O=C(Nc1ccc(Oc2ccc(NC(=O)Nc3ccc([N+](=O)[O-])cc3)cc2)cc1)Nc1ccc([N+](=O)[O-])cc1,16.59%,-20.31%,13.56%,15.1%,1.13%,-4.65%
COC(=O)C1CC(O)C(O)C(O)C1 (stereo not given),17.7%,-10.09%,12.92%,15.79%,1.86%,-4.69%
CC(OC(=O)Nc1cccc(Cl)c1)C(=O)O (stereo not given),8.5%,9.43%,16.3%,7.75%,-1.51%,-11.24%
